Source: PubChem BioAssay (Tox21)
Values joined by “and” are separate entries in the source; they are usually repeats but may differ in a detail not shown here. Equal values may be shown once. Inconclusive results are not listed. More than one record can exist for a structure, and the calls need not agree. Active and inactive are the calls of the source. Unless noted, the call rests on the fitted dose curve; in most records, active means well fitted curve in the direction sought with a large enough effect in the repeat runs; inconclusive means weak or mixed curves; inactive means no such curve, though single readings can be large; an effect the other way counts as inactive or inconclusive.

Tests used:
[1] = qHTS assay to identify small molecule agonists of H2AX (AID 1224845; active means well fitted activation curve with a large enough effect in the signal ratio in the repeat runs, not every such curve was filed as active; the % refers to the signal ratio; further: potency means the concentration at half of the fitted maximal effect)
Procedure, shortened: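 Wild-type CHO-K1 cells plated overnight, then exposed 3 hr at 37C to compounds at 15 concentrations (0.76% DMSO). Lysed, then HTRF anti-pH2AX(S139)-cryptate/anti-H2AX-d2 detection after 24 hr at room temperature; emissions 665 and 620 nm.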

[2] = qHTS assay to identify small molecule agonists of the hypoxia (HIF-1) signaling pathway (AID 1224846; active means well fitted activation curve with a large enough effect in the signal ratio in the repeat runs, not every such curve was filed as active; the % refers to the signal ratio)
Procedure, shortened: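 Beta-lactamase FRET read-out (CCF4-AM substrate) from ME-180 cells carrying an HRE-driven bla reporter, after 17 hrs compound exposure at 37C/5% CO2. Cells were seeded at 2,000 per well in 0.5% dialyzed FBS medium and preincubated 5 hrs.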

[3] = qHTS assay to identify small molecule agonists of H2AX - cell viability counter screen (AID 1224847; calls by dose curve; further: nearly all actives have a fitted effect of over 30% in size; further: potency means the concentration at half of the fitted maximal effect)
Procedure, shortened: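 Viability of CHO-K1 (wild type) cells after 3 hr compound exposure was measured by CellTiter-Glo luminescence.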

[4] = qHTS RealTime-Glo MT Cell Viability Assay in HepG2 cells - 24 hour (AID 1224867); further: nearly all actives have a fitted effect of over 50% in size
Procedure, shortened: (§1)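 Cell number in HepG2 cultures estimated from NanoLuc luminescence generated by metabolic reduction of a prosubstrate by living cells. The homogeneous, nonlytic format allowed repeated reads at 0, 8, 16, 24, 32 and 40 h of compound exposure.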

[5] = qHTS RealTime-Glo MT Cell Viability Assay in HEK293 cells - 32 hour (AID 1224868); further: nearly all actives have a fitted effect of over 50% in size; further: potency means the concentration at half of the fitted maximal effect
Procedure, shortened: (§2)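 Homogeneous bioluminescent viability format in HEK293 cells (600 cells/well). Following 5 h at 37 C/5% CO2, 23 nL compound was pintooled; the signal was measured repeatedly during 40 h incubation.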

[6] = A CellTox Green Cytotoxicity Assay to monitor cytotoxicity in HEK293 cells - 0 hour (AID 1224869); further: nearly all actives have a fitted effect of over 50% in size
Procedure, shortened: (§3)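 Read-out: fluorescence of a cell-impermeant cyanine dye staining DNA of dead cells, proportional to cytotoxicity. HEK293, 600 cells/well with reagent, compound (23 nL DMSO) added after 5 h; reads at 0, 8, 16, 24, 32, 40 h.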

[7] = qHTS RealTime-Glo MT Cell Viability Assay in HepG2 cells - 40 hour (AID 1224870); further: nearly all actives have a fitted effect of over 50% in size
Procedure, shortened: (§4)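 HepG2 cells mixed with RealTime-Glo MT reagents (NanoLuc plus cell-permeant prosubstrate) were seeded at 600 cells/well, incubated 5 h at 37 C/5% CO2, then pinned with compounds in DMSO; nonlytic luminescence tracked viability during 40 h treatment.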

[8] = A CellTox Green Cytotoxicity Assay to monitor cytotoxicity in HEK293 cells - 40 hour (AID 1224871); further: nearly all actives have a fitted effect of over 45% in size; further: potency means the concentration at half of the fitted maximal effect
Procedure, shortened: as §3

[9] = qHTS RealTime-Glo MT Cell Viability Assay in HepG2 cells - 8 hour (AID 1224873); further: nearly all actives have a fitted effect of over 55% in size
Procedure, shortened: as §4

[10] = qHTS RealTime-Glo MT Cell Viability Assay in HEK293 cells - 40 hour (AID 1224874); details: RealTime-Glo luminescence; max response: stronger effect = lower value; further: nearly all actives have a fitted effect of over 50% in size; further: potency means the concentration at half of the fitted maximal effect
Procedure, shortened: (§5)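 Luminescence readout at each listed time point; HEK293, 600 cells/well, RealTime-Glo MT reagent added with cells; compounds pinned (23 nL in DMSO) after 5 h at 37 C; continuous culture at 37 C.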

[11] = A CellTox Green Cytotoxicity Assay to monitor cytotoxicity in HEK293 cells - 24 hour (AID 1224875); further: nearly all actives have a fitted effect of over 45% in size
Procedure, shortened: as §3

[12] = A CellTox Green Cytotoxicity Assay to monitor cytotoxicity in HepG2 cells - 16 hour (AID 1224876); further: nearly all actives have a fitted effect of over 45% in size; further: potency means the concentration at half of the fitted maximal effect
Procedure, shortened: (§6)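 HepG2, 600 cells/well premixed w/ CellTox Green; 5 h settle, 37 C/5% CO2; pintool cpd add (DMSO); 37 C, 40 h; fluorescence read at 0, 8, 16, 24, 32, 40 h.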

[13] = qHTS RealTime-Glo MT Cell Viability Assay in HepG2 cells - 32 hour (AID 1224877); further: nearly all actives have a fitted effect of over 55% in size
Procedure, shortened: as §1

[14] = A CellTox Green Cytotoxicity Assay to monitor cytotoxicity in HepG2 cells - 24 hour (AID 1224878); further: nearly all actives have a fitted effect of over 45% in size; further: potency means the concentration at half of the fitted maximal effect
Procedure, shortened: as §6

[15] = A CellTox Green Cytotoxicity Assay to monitor cytotoxicity in HepG2 cells - 40 hour (AID 1224879); further: nearly all actives have a fitted effect of over 40% in size; further: potency means the concentration at half of the fitted maximal effect
Procedure, shortened: as §6

[16] = qHTS RealTime-Glo MT Cell Viability Assay in HEK293 cells - 0 hour (AID 1224880)
Procedure, shortened: as §5

[17] = qHTS RealTime-Glo MT Cell Viability Assay in HEK293 cells - 16 hour (AID 1224872); further: nearly all actives have a fitted effect of over 50% in size; further: potency means the concentration at half of the fitted maximal effect
Procedure, shortened: as §2

[18] = qHTS assay to identify small molecule antagonists of the estrogen related receptor (ERR) signaling pathway from Tox21 library (AID 1224848); further: nearly all actives have a fitted effect of over 50% in size; further: potency means the concentration at half of the fitted maximal effect
Procedure, shortened: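 First, 2,000 ERR cells per well were plated and held 6 h at 37 C/5% CO2. Next, compounds in DMSO were pinned in and left 18 h at 37 C. Finally, ONE-Glo was added and luminescence read after 30 min at room temperature.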

[19] = qHTS assay to identify small molecule agonists of the estrogen related receptor (ERR) signaling pathway from Tox21 library (AID 1224849; calls by dose curve; further: nearly all actives have a fitted effect of over 15% in size); details: ERR reporter cell line, ONE-Glo luciferase, 18 h
Procedure, shortened: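 Luminescence readout (ONE-Glo, 30 min RT) after 18 h compound exposure at 37 C of NTP-supplied ERR reporter cells; cells were plated 6 h before compound addition by pin tool.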
On the % scale 0 is the no-effect control and ±100 the full control effect.

CCOP(=O)(SC(C)CC)N1CCSC1=O (stereo not given)
inactive: Potency [1] | outcome [2] | Potency [3] | Potency [4] | Potency [5] | Potency [6] | Potency [7] | Potency [8] | Potency [9] | max response [10] 15% | Potency [11] | Potency [12] | Potency [13] | Potency [14] | Potency [15] | outcome [16]

O=C(O)C(F)(F)C(F)(F)C(F)(F)C(F)(F)C(F)(F)C(F)(F)C(F)(F)C(F)(F)F
inactive: Potency [1] | outcome [2] | Potency [3] | Potency [5] | Potency [7] | Potency [8] | Potency [11] | Potency [12] | Potency [14] | Potency [15] | outcome [16]

CN[C@@H](C)[C@H](O)c1ccccc1
inactive: Potency [1] | outcome [2] | Potency [3] | Potency [4] | Potency [5] | Potency [6] | Potency [7] | Potency [8] | Potency [17] | Potency [9] | max response [10] 1.2% | Potency [11] | Potency [12] | Potency [13] | Potency [14] | Potency [15] | outcome [16]

CCCN(CCOc1c(Cl)cc(Cl)cc1Cl)C(=O)n1ccnc1
active: Potency [18] 15.7 µM and 24.3 µM | Potency [5] 19.9 µM and 27.5 µM | Potency [17] 22.3 µM and 27.5 µM | Potency [10] 19.9 µM and 27.5 µM | Potency [15] 43.6 µM
inactive: Potency [1] | outcome [2] | activity change, positive = activation ([19]; at 92.4 µM (top of the series)) -62.9% and -57.3% | Potency [6] | Potency [7] | Potency [8] | Potency [9] | Potency [11] | Potency [12] | Potency [13] | Potency [14] | outcome [16]

Cc1ccccc1
inactive: Potency [1] | outcome [2] | Potency [3] | Potency [4] | Potency [5] | Potency [6] | Potency [7] | Potency [8] | Potency [17] | Potency [9] | max response [10] 11.7% | Potency [11] | Potency [12] | Potency [13] | Potency [14] | Potency [15] | outcome [16]

O=[N+]([O-])c1cc(Cl)c(Cl)cc1Cl
inactive: Potency [1] | outcome [2] | Potency [3] | Potency [18] | activity change, positive = activation ([19]; at 92.4 µM (top of the series)) 0.191% | Potency [4] | Potency [5] | Potency [6] | Potency [7] | Potency [9] | max response [10] 2.2% | Potency [12] | Potency [13] | Potency [14] | Potency [15] | outcome [16]

CCCCC(CC)COC(=O)c1c(Br)c(Br)c(Br)c(Br)c1C(=O)OCC(CC)CCCC (stereo not given)
inactive: Potency [1] | outcome [2] | Potency [3] | Potency [4] | Potency [5] | Potency [6] | Potency [7] | Potency [8] | Potency [9] | max response [10] -1.1% | Potency [11] | Potency [12] | Potency [13] | Potency [14] | Potency [15] | outcome [16]

O=C(CCl)CCl
active: Potency [1] 104 µM | Potency [5] 18 µM and 19.5 µM | Potency [8] 21.9 µM | Potency [10] 18 µM and 21.9 µM | Potency [14] 22.7 µM | Potency [15] 25.5 µM
inactive: Potency [3] | Potency [4] | Potency [7] | Potency [9] | Potency [11] | Potency [12] | Potency [13] | outcome [16]

CCOP(=S)(OCC)SCSc1cc(Cl)ccc1Cl
inactive: Potency [1] | outcome [2] | Potency [3] | Potency [4] | Potency [5] | Potency [7] | Potency [8] | Potency [17] | Potency [9] | max response [10] 0.23% | Potency [11] | Potency [12] | Potency [14] | outcome [16]

CCCCCCCCP(=O)(O)O
inactive: Potency [1] | outcome [2] | Potency [3] | Potency [4] | Potency [5] | Potency [6] | Potency [7] | Potency [8] | Potency [9] | max response [10] -9.79% | Potency [11] | Potency [12] | Potency [13] | Potency [14] | Potency [15] | outcome [16]

O=C(NC(=O)c1cc(F)c(F)cc1Cl)Nc1cc(F)ccc1N1CCC(C(=O)O)CC1
inactive: Potency [1] | outcome [2] | Potency [3] | Potency [4] | Potency [5] | Potency [6] | Potency [7] | Potency [8] | Potency [17] | Potency [9] | max response [10] 19.9% | Potency [11] | Potency [12] | outcome [16]

C[Si](Cn1cncn1)(c1ccc(F)cc1)c1ccc(F)cc1
inactive: Potency [1] | outcome [2] | activity change, positive = activation ([19]; at 92.4 µM (top of the series)) -66.3% and -52.8% | Potency [4] | Potency [6] | Potency [7] | Potency [9] | Potency [11] | Potency [13] | outcome [16]
50.6 µM (active) and inactive: Potency [12]
active: Potency [3] 104 µM | Potency [18] 28.2 µM and 30.6 µM | Potency [5] 25.4 µM and 21.9 µM | Potency [8] 54.9 µM | Potency [10] 25.4 µM and 21.9 µM | Potency [14] 50.6 µM | Potency [15] 50.6 µM and 49 µM

COc1ccc(C(O)(c2cncnc2)C2CC2)cc1 (stereo not given)
inactive: Potency [1] | outcome [2] | Potency [3] | Potency [18] | activity change, positive = activation ([19]; at 92.4 µM (top of the series)) 1.33% | Potency [4] | Potency [5] | Potency [6] | Potency [7] | Potency [8] | Potency [9] | max response [10] 0.605% | Potency [11] | Potency [12] | Potency [13] | Potency [14] | Potency [15] | outcome [16]

C=CCN1C[C@H](C)N([C@H](c2ccc(C(=O)N(CC)CC)cc2)c2cccc(OC)c2)C[C@H]1C
active: Potency [5] 19 µM | Potency [10] 19 µM | Potency [15] 21.3 µM
inactive: Potency [1] | activity change, positive = activation ([19]; at 42.5 µM (top of the series)) -5.94% | Potency [6] | Potency [7] | Potency [9] | Potency [12] | Potency [13] | Potency [14] | outcome [16]

Nc1ccccc1C(=O)OCC(O)CO (stereo not given)
inactive: Potency [1] | outcome [2] | Potency [3] | Potency [5] | Potency [6] | Potency [7] | Potency [8] | Potency [17] | Potency [9] | max response [10] 9.15% | Potency [11] | Potency [12] | Potency [13] | Potency [14] | Potency [15] | outcome [16]

O=[N+]([O-])O[C@H]1CO[C@H]2[C@@H]1OC[C@H]2O[N+](=O)[O-]
inactive: Potency [1] | Potency [3] | Potency [18] | activity change, positive = activation ([19]; at 42.5 µM (top of the series)) 4.43% | Potency [4] | Potency [5] | Potency [6] | Potency [7] | Potency [8] | Potency [17] | Potency [9] | max response [10] 6.05% | Potency [11] | Potency [12] | Potency [13] | Potency [14] | Potency [15] | outcome [16]

SCc1ccccc1
inactive: Potency [1] | outcome [2] | Potency [3] | Potency [4] | Potency [5] | Potency [6] | Potency [7] | Potency [8] | Potency [17] | Potency [9] | max response [10] 5.57% | Potency [11] | Potency [12] | Potency [13] | Potency [14] | Potency [15] | outcome [16]

Clc1ccccc1
inactive: Potency [1] | outcome [2] | Potency [3] | activity change, positive = activation ([19]; at 92.4 µM (top of the series)) 5.28% | Potency [4] | Potency [5] | Potency [6] | Potency [7] | Potency [8] | Potency [17] | Potency [9] | max response [10] -1.5% | Potency [11] | Potency [12] | Potency [13] | Potency [14] | Potency [15] | outcome [16]
